Reference: PubChem BioAssay
Activity calls are given as the source filed them.

Legend:
[1] = E. coli DRC41 culture turbidity changes, primary screen, E. coli filamentation inducer project, strain DRC41, OD650, 48 h (AID 1152);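 also: E. coli MC1000 strain DRC41 lacking acrAB efflux pump and sulA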; details: E. coli DRC41 (acrAB sulA), higher = more signal, called active from +8 up or from −8 down
[2] = small-molecule binders of probe aLefty1, primary screen, biochemical, small-molecule microarray, 635/667 nm fluorescence (AID 1153); details: higher = more signal;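 also: score merges spot fluorescence with signal-to-noise ratio from the scanned slide images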
[3] = PSAC antagonists in infected red cells, primary screen, cell-based, P. falciparum Indochina, OD700, 1 h (AID 1154); details: P. falciparum Indochina infected RBC osmotic lysis, higher = more signal, called active from +8 up or from −8 down
[4] = PSAC antagonists in infected red cells, primary screen, cell-based, P. falciparum Indochina, OD700, 2 h (AID 1155);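 also: lysis reports solute entry through the parasite surface anion channel PSAC; channel blockers reduce lysis of infected cells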; details: P. falciparum Indochina infected erythrocytes, osmotic lysis OD700; higher = more signal, called active from +8 up or from −8 down
[5] = osmotic lysis modulators in infected erythrocytes, primary screen, PSAC antagonist project, cell-based, P. falciparum Indochina, OD700, 3 h (AID 1156); details: higher = more signal, called active from +8 up or from −8 down
[6] = PSAC antagonists in infected red cells, primary screen, cell-based, P. falciparum Indochina, OD700, 18 h (AID 1157); details: P. falciparum Indochina infected erythrocytes, osmotic lysis OD700, 18 h; higher = more signal, called active from +8 up or from −8 down
[7] = modulators of S6 phosphorylation in cells, primary screen, cell-based, A549, cytoblot, luminescence, serum-stimulated (AID 1158); details: A549 phospho-S6 cytoblot, 5 h, higher = more signal;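 also: serum-stimulated A549 lung adenocarcinoma cells; signal is phosphorylated S6 detected by cytoblot immunostaining with HRP secondary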
[8] = biological target: NADPH oxidase 2 (Homo sapiens) (UniProt P04839); experiment: NOX2-dependent H2O2 signal modulators, primary screen, NOX inhibitor project, cell-based, HEK293-NOX2, PMA-stimulated, Amplex Red fluorescence (AID 1159); details: 45 min, higher = more signal, called active from +8 up or from −8 down; also: test concentration not given here
[9] = biological target: NADPH oxidase 4 (Homo sapiens) (UniProt Q9NPH5); experiment: NOX4-dependent H2O2 signal modulators, primary screen, NOX inhibitor project, cell-based, HEK293-NOX4, tetracycline-induced, Amplex Red fluorescence (AID 1160); details: 45 min, higher = more signal, called active from +8 up or from −8 down
[10] = biological target: NADPH oxidase 5 (Homo sapiens) (UniProt Q96PH1); experiment: NOX5-dependent H2O2 signal modulators, primary screen, NOX inhibitor project, cell-based, HEK293-NOX5, Amplex Red fluorescence (AID 1161); details: HEK293-NOX5, ionomycin, 45 min, higher = more signal
NADPH oxidase 5 (Homo sapiens), sequence (Q96PH1 whole entry, looked up): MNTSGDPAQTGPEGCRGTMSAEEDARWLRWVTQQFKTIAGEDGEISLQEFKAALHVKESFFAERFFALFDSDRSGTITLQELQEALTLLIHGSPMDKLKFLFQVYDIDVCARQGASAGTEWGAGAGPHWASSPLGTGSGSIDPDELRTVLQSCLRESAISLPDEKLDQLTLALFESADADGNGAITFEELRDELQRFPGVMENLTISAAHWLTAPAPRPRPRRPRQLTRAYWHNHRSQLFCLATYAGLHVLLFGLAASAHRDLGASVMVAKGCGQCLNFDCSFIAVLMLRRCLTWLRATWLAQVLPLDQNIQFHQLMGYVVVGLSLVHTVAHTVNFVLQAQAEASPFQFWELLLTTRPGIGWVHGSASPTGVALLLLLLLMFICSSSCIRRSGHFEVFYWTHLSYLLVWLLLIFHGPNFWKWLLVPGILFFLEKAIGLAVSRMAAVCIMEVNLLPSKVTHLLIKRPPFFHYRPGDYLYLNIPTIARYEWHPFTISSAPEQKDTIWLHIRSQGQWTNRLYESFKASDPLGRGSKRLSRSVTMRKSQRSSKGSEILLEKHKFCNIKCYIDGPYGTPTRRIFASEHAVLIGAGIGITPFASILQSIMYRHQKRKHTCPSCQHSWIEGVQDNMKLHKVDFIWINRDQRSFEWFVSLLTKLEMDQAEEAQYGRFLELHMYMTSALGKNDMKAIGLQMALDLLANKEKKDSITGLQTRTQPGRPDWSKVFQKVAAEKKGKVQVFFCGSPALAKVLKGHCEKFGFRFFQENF

NADPH oxidase 4 (Homo sapiens), sequence (Q9NPH5 whole entry, looked up): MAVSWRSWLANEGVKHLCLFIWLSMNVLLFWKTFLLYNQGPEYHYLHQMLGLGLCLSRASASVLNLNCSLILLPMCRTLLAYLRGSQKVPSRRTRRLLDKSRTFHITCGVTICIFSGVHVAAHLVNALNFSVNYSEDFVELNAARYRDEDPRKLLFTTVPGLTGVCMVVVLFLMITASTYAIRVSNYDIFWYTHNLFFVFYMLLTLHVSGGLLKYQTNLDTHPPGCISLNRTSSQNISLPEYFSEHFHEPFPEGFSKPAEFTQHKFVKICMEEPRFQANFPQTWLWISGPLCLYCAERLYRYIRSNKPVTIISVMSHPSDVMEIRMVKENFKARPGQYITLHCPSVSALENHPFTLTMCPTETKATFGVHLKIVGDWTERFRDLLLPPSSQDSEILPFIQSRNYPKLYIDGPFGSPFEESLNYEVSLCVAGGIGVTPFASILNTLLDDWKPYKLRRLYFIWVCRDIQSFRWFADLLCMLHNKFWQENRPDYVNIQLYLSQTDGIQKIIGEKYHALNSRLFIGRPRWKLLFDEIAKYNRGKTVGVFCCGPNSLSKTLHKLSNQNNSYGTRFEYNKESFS
NADPH oxidase 2 (Homo sapiens), sequence (P04839 whole entry, looked up): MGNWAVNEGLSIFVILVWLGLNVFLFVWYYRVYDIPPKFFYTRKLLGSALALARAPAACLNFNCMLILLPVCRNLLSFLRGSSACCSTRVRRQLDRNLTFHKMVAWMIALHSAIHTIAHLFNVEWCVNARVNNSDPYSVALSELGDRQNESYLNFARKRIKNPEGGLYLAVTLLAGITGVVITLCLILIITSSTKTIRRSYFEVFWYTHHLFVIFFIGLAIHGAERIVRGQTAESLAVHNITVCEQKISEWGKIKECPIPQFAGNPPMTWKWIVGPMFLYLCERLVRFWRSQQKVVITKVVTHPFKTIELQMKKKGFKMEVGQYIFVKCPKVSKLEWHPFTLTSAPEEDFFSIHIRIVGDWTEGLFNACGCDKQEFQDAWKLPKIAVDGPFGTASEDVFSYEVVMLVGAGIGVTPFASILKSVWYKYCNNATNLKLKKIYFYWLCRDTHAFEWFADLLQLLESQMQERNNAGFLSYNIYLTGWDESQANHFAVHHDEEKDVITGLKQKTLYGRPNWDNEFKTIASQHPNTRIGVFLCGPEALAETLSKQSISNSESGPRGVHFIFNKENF

SMILES	z-score [1]	composite z-score [2]	z-score [3]	z-score [4]	z-score [5]	z-score [6]	z-score [7]	z-score [8]	z-score [9]	z-score [10]
CCCC[C@@H]1C[C@H]1[C@@H](NC(=O)Cc1ccccc1)c1ccc(-c2ccccc2)cc1	-0.71 (inactive)	0.369	1.1 (inactive)	0.283 (inactive)	0.249 (inactive)	0.345 (inactive)	0.871	-1.35 (inactive)	-0.123 (inactive)	1.09
[N-]=[N+]=Nc1ccccc1[C@H]1OC(c2ccc(OCCCO)cc2)=N[C@@]1(Cc1ccccc1)C(=O)N1CCCCC1	0.546 (inactive)	0.51	31.2 (active)	27.9 (active)	2.35 (inactive)	8.26 (active)	0.583	-1.52 (inactive)	0.804 (inactive)	1.62
COc1ccc([Si](C)(C)[C@@H]2[C@@H](CC(=O)N(CCO)Cc3ccccc3)O[C@]3(C(=O)N(Cc4cccc(N5C(=O)c6cccc7cccc5c67)c4)c4ccccc43)[C@H]2C)cc1	2.02 (inactive)	0.287	4.59 (inactive)	0.343 (inactive)	-0.667 (inactive)	-0.526 (inactive)	1.92	1.09 (inactive)	1.09 (inactive)	3
O=C1O[C@H](c2ccccc2)[C@H](c2ccccc2)N2[C@H]1[C@@H](C(=O)Nc1nc3ccccc3s1)[C@]1(C(=O)Nc3ccccc31)[C@H]2c1ccc(OCCO)cc1	-0.222 (inactive)	-0.0099	3.55 (inactive)	2.95 (inactive)	0.458 (inactive)	2.31 (inactive)	-0.357	0.499 (inactive)	0.4 (inactive)	0.992
O=C1O[C@@H](c2ccccc2)[C@@H](c2ccccc2)N2[C@@H](c3ccc(O)cc3)[C@]3(C(=O)Nc4ccc(C#CC5=CCCCC5)cc43)[C@@H](C(=O)NC[C@H](O)c3ccccc3)[C@H]12	1.22 (inactive)	0.15	0.622 (inactive)	0.347 (inactive)	-0.853 (inactive)	0.933 (inactive)	0.0825	1.22 (inactive)	0.53 (inactive)	0.909
O=c1n(-c2ccccc2)c(=O)n2n1CC(COc1ccccc1)=C([C@H](O)CCc1ccccc1)[C@@H]2CO	2.63 (inactive)	-0.315	16.8 (active)	0.497 (inactive)	0.076 (inactive)	-1.51 (inactive)	1.02	-0.878 (inactive)	-0.265 (inactive)	-0.682
COC(=O)[C@@]1(Cc2ccc(F)cc2)[C@H]2c3cc(C(=O)N4CCCC4)n(CCc4ccc(O)c(O)c4)c3C[C@H]2CN1C(=O)c1ccccc1	-1.04 (inactive)	1.09	2.9 (inactive)	0.5 (inactive)	0.718 (inactive)	0.936 (inactive)	-0.243	-4.14 (inactive)	-7.52 (inactive)	-6.63
CCOC(=O)C1=CC[C@@H](c2cccc(Cl)c2)N(S(=O)(=O)c2ccc(C)cc2)C1	0.065 (inactive)	0.0166	2.31 (inactive)	-0.389 (inactive)	-0.423 (inactive)	-1.89 (inactive)	1.02	0.201 (inactive)	-0.927 (inactive)	-0.736
CO[C@H]1O[C@H](CO)[C@@H](OC(=O)Nc2ccccc2-c2ccccc2)[C@H](OC(=O)Nc2ccc3c(c2)OCO3)[C@H]1OC(=O)Nc1ccc2c(c1)OCO2	1.27 (inactive)	0.809	6.03 (inactive)	1.08 (inactive)	0.52 (inactive)	0.666 (inactive)	-0.0053	-2.21 (inactive)	-1.18 (inactive)	-2.42
COC(=O)[C@@]1(Cc2ccc(OC)cc2)[C@H]2c3cc(C(=O)N4CCCC4)n(Cc4cccc5ccccc45)c3C[C@H]2CN1C(=O)c1ccccc1	-0.492 (inactive)	0.258	3.9 (inactive)	0.408 (inactive)	1.48 (inactive)	0.983 (inactive)	0.0019	0.208 (inactive)	1.74 (inactive)	-1.45
CCCCC(=C=CC[C@@H](O)c1ccccc1OCCO)C[C@@H](O)COCc1ccccc1	1.47 (inactive)	0.117	17.5 (active)	1.74 (inactive)	-0.255 (inactive)	-0.385 (inactive)	1.51	-0.123 (inactive)	-0.101 (inactive)	-2.04
O=C1C2C=CC(C(O)c3ccccc3)N(Nc3ccccc3F)C2C(=O)N1c1ccccc1 (stereo not given)	0.0394 (inactive)	0.002	7.12 (inactive)	1.21 (inactive)	0.368 (inactive)	0.632 (inactive)	0.113	-2.07 (inactive)	-3.6 (inactive)	-2.26
CN1C(=O)C2C=CC(C(O)C#Cc3ccccc3)N(Nc3ccccc3)C2C1=O (stereo not given)	-0.877 (inactive)	0.545	1.07 (inactive)	0.783 (inactive)	0.0989 (inactive)	1.12 (inactive)	-1.19	-1.22 (inactive)	-4.71 (inactive)	-1.8
Cc1ccc(S[C@]2(C(=O)O)CC(=O)N(Cc3ccccc3Cl)[C@@H]2c2ccc(CO)cc2I)cc1	-0.754 (inactive)	-0.814	8.88 (active)	1.4 (inactive)	0.767 (inactive)	0.744 (inactive)	-0.0366	3.66 (inactive)	-2.51 (inactive)	-0.915
COCCCNC(=O)[C@@]1(Cc2ccccc2N=[N+]=[N-])N=C(c2ccc(OCCCO)cc2)O[C@H]1c1ccccc1	-0.3 (inactive)	0.535	21.5 (active)	4.21 (inactive)	1.28 (inactive)	1.4 (inactive)	0.796	-2.06 (inactive)	-0.374 (inactive)	-1.63
COc1cc(CO)cc(I)c1O[C@H]1C=C(C(=O)NCCO)C[C@@H](NCc2ccc(F)cc2)[C@@H]1O	0.548 (inactive)	-0.24	21.8 (active)	5.43 (inactive)	4.03 (inactive)	1.36 (inactive)	0.325	-1.07 (inactive)	-1.05 (inactive)	-0.994
CCC[C@@H]1C[C@@]1(CCC)[C@@H](NC(=O)OCc1ccccc1)c1ccc(-c2ccccc2)cc1	-1.07 (inactive)	0.545	3.2 (inactive)	0.81 (inactive)	-0.221 (inactive)	0.224 (inactive)	0.542	-0.648 (inactive)	-1.45 (inactive)	0.0161
CCOC(=O)C1CCCCN1 (stereo not given)	-0.641 (inactive)	1.08	-0.536 (inactive)	0.0175 (inactive)	-0.965 (inactive)	0.0086 (inactive)	-0.0896	0.0494 (inactive)	0.0488 (inactive)	-0.117
COCCOC(=O)N1C(=O)[C@@]2(c3ccccc31)[C@H](C(=O)N1CCN(c3ncccn3)CC1)[C@H]1C(=O)O[C@H](c3ccccc3)[C@H](c3ccccc3)N1[C@@H]2c1ccc(O)cc1	0.81 (inactive)	0.0661	1.78 (inactive)	0.672 (inactive)	0.481 (inactive)	0.261 (inactive)	0.0481	1.25 (inactive)	-0.0154 (inactive)	2.19
CC(=O)NCCCC[C@@H]1NC(=O)[C@H]2C[C@@H](C(=O)NCCCC[N+](C)(C)C)[C@@H](c3cccc(OCCO)c3)N2C1=O	0.485 (inactive)	0.165	2.46 (inactive)	0.331 (inactive)	-1.58 (inactive)	0.374 (inactive)	-0.611	-1.23 (inactive)	-0.477 (inactive)	-1.08
C[C@]1(C(=O)NC2CC2)c2ccccc2C(=O)N(Cc2ccccc2)[C@H]1c1ccc(CO)cc1	2.07 (inactive)	-0.147	2.84 (inactive)	0.17 (inactive)	0.475 (inactive)	-0.779 (inactive)	2.26	-0.148 (inactive)	-1.55 (inactive)	-0.249
